Hit rate of the full screen: of about 30,000 compounds, about 240 (0.8%) were called active. This is one part of a sample in which actives are shown more often than they occur.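 The calls were made as follows: active = at 10 µM dose, at least 30% inhibition, measured as corrected fluorescence normalized to stimulator and neutral control wells; inactive = the rest.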
Biological target: Protein artemis (Homo sapiens) (UniProt Q96SD1)
Experiment: Artemis endonuclease inhibitors, primary screen, biochemical, fluorescence intensity, FAM/BHQ-1 hairpin substrate (AID 686954)
Conditions: recombinant Artemis, quenched FAM hairpin cleavage fluorescence; at 10 µM; hits give high values

Chain of Protein artemis (Homo sapiens) (Q96SD1 whole entry, looked up): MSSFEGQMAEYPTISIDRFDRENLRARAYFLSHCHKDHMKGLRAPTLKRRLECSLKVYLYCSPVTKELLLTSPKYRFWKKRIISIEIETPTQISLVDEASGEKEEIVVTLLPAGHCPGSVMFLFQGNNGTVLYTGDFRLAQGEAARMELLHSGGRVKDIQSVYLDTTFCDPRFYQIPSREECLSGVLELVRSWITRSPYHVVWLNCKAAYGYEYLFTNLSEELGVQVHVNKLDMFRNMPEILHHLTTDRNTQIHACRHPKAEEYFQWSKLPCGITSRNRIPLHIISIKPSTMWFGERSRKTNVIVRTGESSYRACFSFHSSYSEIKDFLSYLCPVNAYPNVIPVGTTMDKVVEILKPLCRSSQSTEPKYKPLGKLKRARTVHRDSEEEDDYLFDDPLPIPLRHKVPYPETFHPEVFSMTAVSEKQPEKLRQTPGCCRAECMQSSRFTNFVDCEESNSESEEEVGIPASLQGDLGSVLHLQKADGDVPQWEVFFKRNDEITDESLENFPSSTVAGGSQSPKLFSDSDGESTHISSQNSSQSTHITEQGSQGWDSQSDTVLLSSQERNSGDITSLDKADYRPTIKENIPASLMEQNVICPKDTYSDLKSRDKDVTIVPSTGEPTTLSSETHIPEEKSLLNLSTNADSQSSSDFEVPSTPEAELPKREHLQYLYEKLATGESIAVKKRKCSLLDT

SMILES	inhibition
O=C(/C=C/c1ccccc1)c1ccoc1	-1.46% (inactive)
Cc1nnc(NC(=O)CCCOc2ccccc2)s1	-2.98% (inactive)
COc1ccc(CCN2C(=O)C3CC=C(C)CC3C2=O)cc1OC (stereo unspecified)	-6.71% (inactive)
CCOC(=O)C1CCc2nc3ccccc3c(=O)n21 (stereo unspecified)	-9.86% (inactive)
CCCc1ccc(OCc2ccc(C(=O)N/N=C/c3cccc([N+](=O)[O-])c3)o2)c(OC)c1	-9.45% (inactive)
Cc1ccc(NC(=O)Nc2ccc3oc(C)nc3c2)cc1	4.51% (inactive)
CN1CCN(Cc2c(O)ccc3c2oc(=O)c2ccccc23)CC1	-4.24% (inactive)
CCOC(=O)C(=CNc1cccc(C)n1)C(=O)OCC	-3.58% (inactive)
CCNc1nc(N)nc(-c2cc(Cl)ccc2OC)n1	-15.5% (inactive)
CC(=O)NNc1cc(=O)c2c(=O)n(C)c(=O)n(C)c2[nH]1	1.01% (inactive)
O=C(NC1CCC(O)CC1)c1ccc(S(=O)(=O)NCc2ccco2)cc1 (stereo unspecified)	-0.49% (inactive)
Fc1ccc(Br)cc1/C=N/n1cnnc1	-9.95% (inactive)
Cc1nnc(SCc2nc3ccccc3nc2C)s1	-10.2% (inactive)
CCOCC(=O)Nc1cc(OC)c(Cl)cc1OC	-5.52% (inactive)
COCCNCCOCCOc1cccc(OC)c1	-0.71% (inactive)
O=C(O)C1CC=CCC1C(=O)Nc1ccccc1C(=O)N1CCN(c2ccccc2)CC1 (stereo unspecified)	11.9% (inactive)
Cc1ccc2[nH]c3c(=O)n(Cc4ccccn4)cnc3c2c1	3.97% (inactive)
CCCCNC(=O)CSc1nc2ccc(NC(=O)CSc3nnc(COc4ccccc4C)n3C)cc2s1	1.88% (inactive)
CC(=O)c1sc(NC(=O)c2cccc3ccccc23)nc1C	5.24% (inactive)
c1ccc(-c2nccc(-c3ccc(-n4cnc5ccccc54)cc3)n2)nc1	100% (active)
CSc1nc(C)cc(SC(C(C)=O)C(=O)Nc2ccccc2)n1 (stereo unspecified)	-3.91% (inactive)
COC(=O)c1sccc1-n1cccc1C(=O)C(=O)N1CCCCC1	-4.39% (inactive)
Cc1nn2c3ccccc3nc2n(C)c1=O	0.11% (inactive)
COc1ccc(-c2cc(C(=O)n3cnc4ccccc43)c3ccccc3n2)cc1	0.93% (inactive)

SMILES	inhibition
COc1cccc(/C=N\Nc2nncc(-c3ccccc3)n2)c1	2.99% (inactive)
COc1ccc(/C(O)=C2/C(=O)C(=O)N(CC3CCCO3)C2c2ccc(OC)c(OC)c2)cc1 (stereo unspecified)	-5.65% (inactive)
CCCC(C)n1[nH]c(=O)c2c(C)cc(C)nc21 (stereo unspecified)	0.53% (inactive)
COC(=O)C1=C(Nc2ccc(OC)cc2)C=C(C)C(C(=O)OC)C1c1ccc(C)cc1 (stereo unspecified)	-2.07% (inactive)
CCN(CC)Cc1cc(C(C)=O)ccc1O	-4.35% (inactive)
Cc1cc(C)n2nc(C(=O)NC(C)(C)C)nc2n1	-8.47% (inactive)
Cc1oc2nc(SCC(=O)NCc3cccnc3)nc(N)c2c1C	2.99% (inactive)
CCC(C)NC(=O)c1ccccc1NC(=O)c1ccccc1N(C)S(C)(=O)=O (stereo unspecified)	-0.77% (inactive)
COc1ccccc1NC(=O)CSc1nnc(C)n1CC1CCCO1 (stereo unspecified)	2.59% (inactive)
Cc1ccc(/C=N/NC(=O)c2sccc2OCc2ccc(F)cc2)cc1	22.2% (inactive)
O=C(Cn1cncn1)N/N=C/c1c2ccccc2cc2ccccc12	-6.23% (inactive)
O=c1c2ccccc2c(-c2ccc(F)cc2)nn1-c1ccc(C(F)(F)F)cc1	5.92% (inactive)
Cc1ccc(OCC(=O)N/N=C/c2ccncc2)cc1	-5.31% (inactive)
S=C(NCCC1=CCCCC1)Nc1ccccc1	3.85% (inactive)
CCC1(CC)NC(=O)N(CC(=O)OCC(=O)Nc2ccc(C(F)(F)F)cc2)C1=O	8.68% (inactive)
COc1ccc(CN2CCn3ncc(C(=O)Nc4ccc(Cl)cc4Cl)c3C2=O)cc1	-5.33% (inactive)
CSc1ccc(C#N)cc1NC(=O)c1ccc(Cl)cc1	-3.87% (inactive)
CCCC(C(=O)NCc1ccco1)N(C(=O)CNS(=O)(=O)c1ccccc1)C1CCCC1 (stereo unspecified)	9.71% (inactive)
Cc1ccccc1OC(=O)Cn1c(C(F)(F)F)nc2ccccc21	1.38% (inactive)
COc1ccc(C(=O)Nc2ccccc2C(=O)N/N=C/c2ccc(O)c(OC)c2)cc1	3.38% (inactive)
O=C(COc1ccc2oc3c(c2c1)CCCC3)Nc1ccccn1	-4.41% (inactive)
O=C(COc1ccc(/C=N/NS(=O)(=O)c2ccccc2)cc1)NCCc1ccccc1	5.78% (inactive)
C/C(=N\NC(=O)c1ccccc1C)c1ccc(N2CCOCC2)cc1	0.87% (inactive)
O=C(NCC1CCCO1)c1ccc2ccccc2n1 (stereo unspecified)	1.24% (inactive)

SMILES	inhibition
Cc1c(Cl)c([N+](=O)[O-])nn1Cc1ccc(C(=O)N/N=C\c2cc(Cl)ccc2O)o1	31% (active)
CCOC(=O)C1=NNC2(c3ccc(Cl)cc3)C(=O)N(c3cc(C)cc(C)c3)C(=O)C12 (stereo unspecified)	1.03% (inactive)
Cc1ccc(-n2c(C)cc(/C=N/Nc3ccc([N+](=O)[O-])cn3)c2C)c(C)c1	14.4% (inactive)
O=C(Nc1ccc2c(c1)CCC2)c1cccc(S(=O)(=O)N2CCN(c3ccc(F)cc3)CC2)c1	2.72% (inactive)
Cc1cccc(CSc2nnc(NC(=O)CSc3nnc(C)s3)s2)c1	4.19% (inactive)
CC(=O)c1ccc(Cc2ncc(C(F)(F)F)cc2Cl)s1	-6.84% (inactive)
O=C(COc1cc(Cl)c(Cl)cc1Cl)NC(=O)NC1CCCC1	5.4% (inactive)
CC1CCN(CC(=O)c2c[nH]c3ccccc23)CC1	-3.18% (inactive)
COc1ccc(-c2noc(-c3ccc(C)cc3)n2)cc1	0.23% (inactive)
CCN1CCN(C(=O)C2(NC(=O)Nc3cccc(F)c3)CCCCC2)CC1	-5.76% (inactive)
CSC1=N/C(=C\C=C\c2cccs2)C(=O)S1	4.46% (inactive)
COCCCn1c(SCC(=O)Nc2ccccc2)nnc1-c1ccncc1	-5.35% (inactive)
CCOc1cccc(C(=O)Nc2cnn(Cc3ccccc3)c2)c1	0.76% (inactive)
O=C(Nc1nnc(SCc2ccccc2)s1)c1ccco1	12.4% (inactive)
O=C(/C=C/Nc1ccccc1OC(F)(F)F)C(F)(F)F	-11.1% (inactive)
Clc1cccc(-c2nc3nc4ccccc4nc3n2Cc2ccco2)c1	27% (inactive)
CCN(CC)CCN1C(=O)C(=O)/C(=C(/O)c2ccccc2)C1c1ccccc1F (stereo unspecified)	3.66% (inactive)
CCOC(=O)c1nc(N)sc1C(=O)OCC	-6.13% (inactive)
Cc1cccc(N2CCN(C(c3ccccc3)c3nnnn3CC3CCCO3)CC2)c1C (stereo unspecified)	1.54% (inactive)
CNS(=O)(=O)c1cnccc1N1CCN(c2cccc(C)c2)CC1	2.37% (inactive)
Cc1cccc(N2CCN(C(c3ccc(N(C)C)cc3)c3nnnn3C(C)(C)C)CC2)c1C (stereo unspecified)	4.46% (inactive)
CC(C)Oc1ccc(C(=O)NC(C)(C)CO)cc1	1.84% (inactive)
CCOc1ccc(-c2c(C)n([O-])c3c([n+]2=O)CCCC3)cc1	-6.29% (inactive)
CC(C)OC(=O)c1cc(NC(=O)C2C3CCC(O3)C2C(=O)O)cc(C(=O)OC(C)C)c1 (stereo unspecified)	-5.25% (inactive)

SMILES	inhibition
COc1ccc(Cc2nnnn2CC(=O)O)cc1	3.92% (inactive)
CCSc1nnc(NC(=O)Cc2ccccc2OC)s1	2.36% (inactive)
COc1ccc(-c2nc3ccccc3n2CCC(C)C)cc1OC	7.4% (inactive)
CCc1ccc(/C=N/NC(=O)c2ccc(OC3CCCC3)cc2)s1	14.9% (inactive)
O=C(c1ccccc1Oc1ccccc1)N1CCN(c2ccc(F)cc2)CC1	10.1% (inactive)
O=C(Oc1cccnc1)c1cc2ccccc2oc1=O	4.63% (inactive)
CCC(=O)NNc1cc(=O)c2c(=O)n(C)c(=O)n(C)c2[nH]1	0.17% (inactive)
COCCCNCC(=O)Nc1sc(C)c(C)c1C(=O)OC	8.99% (inactive)
COc1ccc(OC)c(Nc2nc(-c3ccc(O)c(O)c3)cs2)c1	42.1% (active)
COC(=O)CSC1=C(C#N)C(c2ccccc2OC)C(C(=O)OC)C(=O)N1 (stereo unspecified)	-3.1% (inactive)
COCc1cc(C)nc2sc(C(=O)NC3CCCCC3)c(N)c12	-2.12% (inactive)
CCOc1c(Cl)cc(/C=N/O)cc1OC	-3.96% (inactive)
Cc1ccc(OCCCC(=O)N2CCOCC2)c(C)c1	-3.31% (inactive)
CCOC(=O)c1nc(Nc2ccc(C(=O)OC)cc2)c2ccccc2n1	-0.44% (inactive)
COc1ccc(-c2n[nH]c(C)c2-c2ccc(OC)c(OC)c2)c(O)c1	-3.87% (inactive)
COc1ccc(/C=C2/S/C(=N/N=C3\CC4CCC3(C)C4(C)C)NC2=O)cc1 (stereo unspecified)	7.63% (inactive)
Nc1c(-c2ccc(F)cc2)cnn1C1CCS(=O)(=O)C1 (stereo unspecified)	-12.3% (inactive)
Cc1ccsc1/C=C1\SC(N2CCOCC2)=NC1=O	-5.58% (inactive)
C=CCn1c(N)cc(=O)nc1SCC(=O)Nc1cccc2ccccc12	-2.38% (inactive)
Cc1cc(-c2ccccc2)n2nc(C)c(-c3ccccc3)c2n1	-3.76% (inactive)
Cc1cc(C)c2c(-n3cccc3)c(NC(=O)OCc3ccccc3)sc2n1	0.14% (inactive)
CCOc1ccc2nc(SC(CC)C(=O)Nc3cc(C)on3)sc2c1 (stereo unspecified)	-0.74% (inactive)
CCOC(=O)Nc1sc(C(=O)N(C)C)c(C)c1C(=O)OCC	7.1% (inactive)
Cc1cc(=O)n2c3c(cccc13)CCC2	-4.67% (inactive)

Source: PubChem BioAssay AID686954 (Sanford-Burnham Center for Chemical Genomics, 2013)
